# Screening results: PubChem, several laboratories
# N-glyco inh: increase of ERlucT glycosylation luciferase signal, primary screen, N-linked glycosylation inhibitor project, D54 ERlucT cells, luminescence, set 2; D54 ERlucT glycosylation luciferase reporter, 24 h; percent of 100 nM tunicamycin response; hit rate 0.23% among 360,000; reporter increase, % at 12.5 µM;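 active means mean luciferase reporter signal, scaled so untreated is 0 and the glycosylation-blocking control 100, at or above a set limit in every replicate; inconclusive means mean reaches the limit but not every replicate does; inactive means mean below the limit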;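 further: luciferase carries N-glycosylation sites so blocking glycosylation raises the light; 0% = median of neutral control wells and 100% = median of 100 nM tunicamycin wells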
# Vif imaging: HIV Vif self-association inhibitors, primary screen, imaging, HEK293T, single point. AID 602346, 2012. HEK293T cells, Vif self-association by quenched fluorescence, 24 h. hit rate 0.35% among 340,000. inhibition, % at 7.49 µM; in the data active means inhibition above about 50%, passing the limit was not always enough; inconclusive means no clear call, values can overlap the other calls; inactive means below about 31%
# RAD54 inh: inhibitors of human RAD54 branch migration, primary screen, biochemical, fluorescence, single point | DNA repair and recombination protein RAD54-like (Homo sapiens), Q92698 | RAD54 Holliday junction branch migration, FAM/BHQ fluorescence | inhibition, % at 10.4 µM | hit rate 0.14% among 360,000;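 active means mean normalized replicate activity at least 40 and at least half of replicates scoring 40 or more; inconclusive means only one of the two criteria met; inactive means mean below 40 and under half of replicates reaching 40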;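 further: 0% = median of neutral control wells and 100% = median of positive control wells; inhibitors cause a drop in the FAM fluorescence signal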
# Target sequence (Q92698 whole entry, looked up): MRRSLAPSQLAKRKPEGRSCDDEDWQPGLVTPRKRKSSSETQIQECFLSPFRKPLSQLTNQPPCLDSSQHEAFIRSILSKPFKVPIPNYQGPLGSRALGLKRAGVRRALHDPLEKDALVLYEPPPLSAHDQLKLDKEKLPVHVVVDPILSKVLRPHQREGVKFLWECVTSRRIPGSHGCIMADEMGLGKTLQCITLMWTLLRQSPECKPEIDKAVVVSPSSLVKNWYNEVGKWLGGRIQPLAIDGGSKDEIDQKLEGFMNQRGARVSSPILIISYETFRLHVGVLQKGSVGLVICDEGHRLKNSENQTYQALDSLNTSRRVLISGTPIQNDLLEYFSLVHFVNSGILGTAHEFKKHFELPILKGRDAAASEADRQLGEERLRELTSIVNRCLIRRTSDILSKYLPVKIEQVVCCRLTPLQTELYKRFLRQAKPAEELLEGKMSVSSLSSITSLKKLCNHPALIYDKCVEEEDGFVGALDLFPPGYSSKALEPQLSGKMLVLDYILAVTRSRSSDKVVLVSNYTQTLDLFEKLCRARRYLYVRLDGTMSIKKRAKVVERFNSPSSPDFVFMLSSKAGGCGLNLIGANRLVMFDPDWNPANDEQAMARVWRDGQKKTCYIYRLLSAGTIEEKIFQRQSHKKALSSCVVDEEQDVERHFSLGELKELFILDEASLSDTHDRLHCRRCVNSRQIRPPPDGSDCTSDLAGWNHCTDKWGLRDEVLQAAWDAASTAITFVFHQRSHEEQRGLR
# ABCB6 inh 2: ABCB6 transporter inhibitors, primary screen, K562-ABCB6 cells, flow cytometry, MLPCN library | fluorescence ratio to DMSO, % at 10 µM | K562-ABCB6 porphyrin accumulation, 1 h; active compounds read low | AID 602162, 2011 | hit rate 0.19% among 360,000;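 active means fluorescence ratio to DMSO below 75%, the collection mean minus 3 SD; inconclusive means too few cells collected in the well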;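 further: signal is porphyrin accumulated inside mitochondria; 100% equals median channel fluorescence of DMSO control wells; lower ratio means ABCB6 inhibition with less porphyrin fluorescence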
# Myeloid diff MLP: induction of myeloid progenitor differentiation, primary screen, cell-based, flow cytometry, MLPCN library | ER-HoxA9 myeloid progenitors, lysozyme-GFP differentiation | calls only at 10 µM | hit rate 1% among 360,000 | AID 624256, 2012;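 active means normalized GFP-positive differentiation at or above the plate's own cutoff, the solvent-only control mean plus 3 SD; inconclusive means no clear call, values can overlap the other calls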;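 further: cells exposed to compound for four days before flow analysis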
# * hit, by the source's call; i = inactive; ? = inconclusive; . = not tested or not shown; + = active, no number; ! = not confirmed by another sample. In the library only some 1.6% were active in any assay of this set; here they are far more common.
SMILES,N-glyco inh,Vif imaging,RAD54 inh,ABCB6 inh 2,Myeloid diff MLP
CCCCNc1c(-c2ccc(SC(C)CC)cc2)nc2cnccn12 (stereo unspecified),-14,i,-10,175,+
O=C1c2cccc3c(N4CCCCC4)ccc(c23)C(=O)N1c1ccccc1O,-6,-1,.,233,+
Cc1ccc(O)c([C@H](CCN(C(C)C)C(C)C)c2ccccc2)c1,4,1,9,98,+!
CCN1CCN(CCCNC(=O)c2ccc(/C=C3/Sc4ccccc4N(Cc4ccccc4F)C3=O)cc2)CC1,-7,.,54*,101,i
C[C@@H]1CN([C@H](C)CO)C(=O)c2cc(NS(=O)(=O)c3ccc(F)cc3)ccc2O[C@@H](C)CCCCO[C@H]1CN(C)Cc1ccc(Cl)c(Cl)c1,.,.,-1,.,.
C[C@@H]1CN([C@@H](C)CO)C(=O)c2cccc(NS(C)(=O)=O)c2O[C@@H]1CN(C)Cc1ccc(Oc2ccccc2)cc1,.,.,4,.,.
Cc1ccc2cc(/C=C/C(=O)c3ccco3)c(Cl)nc2c1,21,0,-4,92,i
COc1ccccc1NS(=O)(=O)c1ccc(O)c(C(=O)OCC(=O)N2c3ccccc3CC2C)c1 (stereo unspecified),-2,3,1,506,+
CC(=O)NCC(=O)OCC(=O)c1ccccc1,0,2,2,100,+
CC1CCCCC1NC(=O)CO/N=C/c1ccccc1OC(F)F (stereo unspecified),-1,91*,-13,100,?
C[C@@H]1CCCCO[C@@H](CN(C)C(=O)Nc2cccc3ccccc23)[C@H](C)CN([C@@H](C)CO)C(=O)c2cc(NS(=O)(=O)c3cn(C)cn3)ccc2O1,.,.,-17,.,.
Cc1cc(C(=O)Nc2cccc3c2O[C@@H](CN(C)Cc2ccc(-c4ccccc4)cc2)[C@H](C)CN([C@H](C)CO)C3=O)n(C)n1,.,.,-23,.,.
C[C@H]1CN([C@@H](C)CO)C(=O)c2cc(-c3ccc(C#N)cc3)cnc2O[C@@H]1CN(C)C(=O)c1ccccc1,.,.,9,.,.
Cc1cc(C)n2nc(SCCOc3ccc(F)cc3)nc2n1,-1,15,.,155,+
Cc1cc(C)c(C)c(S(=O)(=O)N2CCCCC2C(=O)O)c1C (stereo unspecified),1,55*,7,106,i
O=[N+]([O-])c1ccc(Sc2cccc[n+]2[O-])c2nonc12,-24,77*,.,120,.
CC(=O)Nc1cc[n+](C(C)C(=O)c2ccccc2)cc1 (stereo unspecified),-1,3,5,101,i
Cc1oc(C)c2c(=O)ccc3c(c12)OC(N)=C(C#N)C3c1ccccc1Cl (stereo unspecified),-2,1,.,96,+
CC(=O)Nc1ccccc1C(=O)C(=O)Nc1ccc(C(=O)NCC2CCCO2)cc1 (stereo unspecified),2,-2,6,106,+
COc1ccc(-c2cnc3c(c2)C(=O)N([C@H](C)CO)C[C@H](C)[C@H](CN(C)S(=O)(=O)c2ccc(C#N)cc2)O3)cc1,.,.,4,.,.
O=C(C[C@H]1C[C@@H]2c3cc(NC(=O)CC4CC4)ccc3O[C@@H]2[C@H](CO)O1)NCc1ccc2c(c1)OCO2,.,.,-19,.,.
COc1cc(CNc2ccc3[nH]c(=O)[nH]c3c2)ccc1OCc1ccccc1,-3,1,3,94,i
O=C1/C(=C/c2ccc(O)c([N+](=O)[O-])c2)SC(=S)N1Cc1ccccc1,-1,10,-7,103,i
CC(=C/c1ccco1)/C=N/NC(=O)c1ccncc1,3,5,10,101,i
Cc1onc(-c2ccccc2Cl)c1C(=O)N(Cc1nc(-c2ccccc2)no1)C1CCCCC1,-9,-26,5,87,+
SMILES,N-glyco inh,Vif imaging,RAD54 inh,ABCB6 inh 2,Myeloid diff MLP
Cc1ccccc1NC(=O)COc1coc(CN2CCCc3ccccc32)cc1=O,0,-1,-1,101,i
O=C(C[C@@H]1CC[C@@H]2[C@H](COC[C@@H](O)CN2C(=O)Nc2cccc(Cl)c2)O1)N1CCCCC1,.,.,6,.,.
C=C1C(=O)C=C2CN(C(=O)c3ccccc3)[C@@](Cc3ccc(F)cc3)(C(=O)OC)[C@@H]12,-21,?,-2,105,+
O=C1CSC(c2ccccc2)N1c1ccc(-c2ccccc2)cc1 (stereo unspecified),.,.,-9,.,.
COC(=O)c1cccc(Nc2c3c(nc4ccccc24)CCC3)c1,22,-12,24,95,i
O=C(NCCN1CCOCC1)c1cc2sccc2n1Cc1ccc(Cl)cc1,-1,-8,-2,95,+
O=C(c1cccc(OC2CCN(Cc3cccc(OCCO)c3)CC2)c1)N1CCCC1,-4,-5,2,99,+
COC(=O)c1cccc(NC(=O)CSc2nnc(-c3ccco3)o2)c1,3,58*,12,89,i
COc1ccc(CN(C)C[C@@H]2Oc3ccc(NC(=O)Nc4ccc5c(c4)OCO5)cc3C(=O)N([C@@H](C)CO)C[C@@H]2C)cc1,.,.,9,.,.
CCOC(=O)c1c(-c2ccccc2)csc1NC(=O)/C(C#N)=C\c1ccc(O)c(OC)c1,4,2,.,711,+
COc1cc(N=Nc2cccc(S(N)(=O)=O)c2)c2ccccc2c1N,116*,53*,-21,220,+
COc1ccc(CCN2C(=O)c3cccnc3C2=O)cc1OC,1,56*,-2,97,i
CC(=O)NCC(=O)NC(C(=O)Nc1ccc2c(c1)OCCO2)c1ccc(C)cc1 (stereo unspecified),-2,1,6,95,i
CO[C@H]1CN(C)C(=O)c2ccc(NC(=O)C3CCCC3)cc2OC[C@H](C)N(S(C)(=O)=O)C[C@H]1C,.,.,-13,.,.
c1ccc(-c2cn3nc(-c4ccccc4)c(-c4ccccc4)nc3n2)cc1,-4,157*,-7,111,i
CCn1nc(NC(=O)Cc2ccc(OC)cc2)c2cc3cc(C)ccc3nc21,1,24,-2,97,i
O=C(c1ccc(Cl)c(Cl)c1)N(Cc1ccco1)c1ccc(O)cc1,-5,54*,4,103,i
CO[C@H]1CN(C)C(=O)c2cc(NS(=O)(=O)c3cccc(F)c3)ccc2OC[C@@H](C)NC[C@@H]1C,.,.,2,.,.
CC=Cc1ccc2n(c1=O)C[C@@H]1[C@@H](CO)[C@H](C(=O)N3CCCCC3)N(C(=O)CC)[C@H]21 (mixture of isomers),.,.,8,.,.
COCCN(C(=O)CCl)C(C(=O)NC1CCCCC1)c1ccccc1C (stereo unspecified),30*,-2,2,99,i
C[C@H](CO)N1C[C@H](C)[C@H](CN(C)C(=O)NC2CCCCC2)Oc2ncc(Br)cc2C1=O,-1,-13,6,103,+
COc1cccc(C2c3cc4c(cc3OC(N3CCOCC3)C2C)OCO4)c1O (stereo unspecified),11,12,.,94,+
CCOC(=O)C1=C(C)NC(=O)NC1c1ccc(N(CC)CC)cc1 (stereo unspecified),-2,6,-3,109,i
O=C1c2ccccc2C(=O)N1c1ccc(S(=O)(=O)N2CCCCC2)cc1,-1,0,-7,97,i
